Here are results for 39 compounds from PubChem BioAssay (NCATS).

Inconclusive results are not listed. A call without a number means that no potency is given here. Activity calls are given as the source filed them. Calls follow the shape of the full dose curve; tested in HEK293 reporter line.
Potency is read from the fitted curve at half-maximal effect.

One assay in a line: qHTS for Inhibitors of the Functional Ribonucleoprotein Complex (vRNP) of Lassa (LASV) Arenavirus: LASV Primary Screen - GLuc reporter signal (AID 1347082). Also: nearly all actives have a fitted effect of over 60% in size. Particulars: LASV minigenome vRNP, Gaussia luciferase reporter; series mostly up to 57.5 µM. On the technique in general: qHTS replaces the single test concentration by a dilution series.
With `CC(=O)OC1C(OC(C)=O)C2C(C)CC3OC(=O)C(C)C3CC2(C)C1OC(C)=O` (stereo not drawn), the Potency entry is “inactive”.
On the same count and under the same terms, as for `FC(F)c1nc2ccccc2n1-c1nc(N2CCOCC2)nc(N2CCOCC2)n1`, the figure is 8.63 µM (active).
As to `Cn1c(=O)c2[nH]c(=O)[nH]c2n(C)c1=O`, the Potency entry is “inactive”.
Same read-out and setting: the value for `COC(=O)c1cc(OC)cc(O)c1C(=O)c1c(O)cc(C)cc1O` was “inactive”.
The same measure, in the same setting: the value for `C[C@@H]1[C@H]2[C@@H](O[C@@H]3O[C@H](CO)[C@@H](O)[C@H](O)[C@H]3O)OC=C(C(=O)O)[C@H]2C[C@@H]1O` was “inactive”.
Same read-out and setting: as for `CCCCCCCCCCCCCCCC(=O)OC(CO)CO`, the entry is “inactive”; as for `CCCCCCCCC(=O)OCC`, “inactive”.
Take `CCCCC/C=C\C/C=C\C/C=C\C=C\C(O)CCCC(=O)O` (stereo not drawn): the activity change, negative = inhibition is -8.78% [at 0.757 µM] (inactive).
`CC(C)c1cccc(O)c1`: the Potency entry is “inactive”.
Still for that read-out and setting: the value for `COc1cc2ccc(=O)oc2c(O)c1O` was “inactive”.
`CC[C@@H]1C=C(C)C[C@H](C)C[C@H](OC)[C@H]2O[C@@](O)(C(=O)C(=O)N3CCCC[C@@H]3C(=O)O[C@H](C(C)=C[C@@H]3CC[C@H](Cl)[C@H](OC)C3)[C@H](C)[C@@H](O)CC1=O)[C@H](C)C[C@H]2OC`: the Potency entry was “inactive”.
With `Cc1ccc2ccccc2n1`, the Potency result was “inactive”.
On the same count and under the same terms, as for `COc1ccc2c3c([nH]c2c1)C(C)NCC3` (stereo not drawn), the entry is “inactive”.
On to `CCCCCCCCCCCC(=O)c1c(O)cccc1O`, for which the Potency entry was “inactive”.
The same measure, in the same setting: the value for `C=C[C@]1(C)C=C2C(=O)[C@@]3(O)OC(=O)[C@@]4(CCCC(C)(C)[C@H]34)[C@@]2(O)CC1` was “inactive”.
For `COc1ccc(C(=O)OC2C[C@H]3CC[C@@H](C2)N3O)cc1OC` (stereo partly drawn), the Potency result was “inactive”.
Same read-out and setting: as for `OCc1ccccc1O[C@@H]1O[C@H](CO)[C@H](O)[C@H](O)[C@H]1O`, the entry is “inactive”; as for `CC12CCC(=O)C=C1CCC1C2CCC2(C)C(C(=O)CO)CC(O)C12` (stereo not drawn), “inactive”.
Take `COc1cc(/C=C/C(=O)OC[C@H]2O[C@H](OC3(CO)OC(CO)C(O)C3O)[C@H](O)[C@@H](O)[C@@H]2O)ccc1O` (stereo partly drawn): the Potency entry is “inactive”.
Regarding `OC[C@H]1O[C@@H]2O[C@H]3[C@H](O)[C@@H](O)[C@@H](O[C@H]4[C@H](O)[C@@H](O)[C@@H](O[C@H]5[C@H](O)[C@@H](O)[C@@H](O[C@H]6[C@H](O)[C@@H](O)[C@@H](O[C@H]7[C@H](O)[C@@H](O)[C@@H](O[C@H]8[C@H](O)[C@@H](O)[C@@H](O[C@H]9[C@H](O)[C@@H](O)[C@@H](O[C@H]1[C@H](O)[C@H]2O)O[C@@H]9CO)O[C@@H]8CO)O[C@@H]7CO)O[C@@H]6CO)O[C@@H]5CO)O[C@@H]4CO)O[C@@H]3CO`, the Potency entry is “inactive”.
In the case of `COc1cc2c3c(c1OC)C1(C=CC(=O)C=C1)CC3N(C(C)=O)CC2` (stereo not drawn), the Potency entry was “inactive”.
On the same count and under the same terms, the value for `COC(=O)C1=COC(O[C@H]2OC(CO)[C@H](O)C(O)C2O)[C@H]2C1C(=O)C[C@@H]2C` (stereo partly drawn) was “inactive”; that for `CC1(C)OC(=O)C=C[C@]2(C)[C@H]3CC[C@@]4(C)[C@H](c5ccoc5)OC(=O)[C@H]5O[C@]54[C@]3(C)C(=O)C[C@@H]12` was “inactive”; that for `Cc1ccc2c(c1)C(=O)c1ccccc1C2=O` was “inactive”.
Still for that read-out and setting: the value for `COc1cc(C(=O)OC2C[C@H]3CC[C@@H](C2)N3)ccc1O` (stereo partly drawn) was “inactive”.
Consider `C[C@H]1C[C@H]2[C@@H]3CCC4=CC(=O)C=C[C@]4(C)[C@@H]3C(=O)C[C@]2(C)[C@@]1(O)C(=O)CO`, for which the Potency result is “inactive”.
Same read-out and setting: as for `CC(C)(O)C1CC[C@@](C)([C@@H]2CC[C@]3(C)[C@H]2[C@H](O)CC2[C@@]4(C)CCC(O)C(C)(C)C4C(OC4OC(CO)C(O)C(O)C4O[C@@H]4OCC(O)C(O)C4O)C[C@]23C)O1` (stereo partly drawn), the entry is “inactive”; as for `CCCCCCOC(=O)c1ccccc1`, “inactive”.
Same read-out and setting: the value for `C=C[C@]1(C)C=C2C(=O)C[C@H]3C(C)(C)CCC[C@]3(C(=O)O)[C@@]2(O)CC1` was “inactive”; that for `C=O` was “inactive”; that for `O=C1CCCC2[C@@H]3CCC[N@+]4([O-])CCC[C@H](CN12)C34` (stereo partly drawn) was “inactive”.
Still for that read-out and setting: as for `O=Cc1ccc(O)cc1O`, the entry is “inactive”; as for `CCCC/C=C/CCCCO`, “inactive”.
Regarding `CC(C)=CCC/C(C)=C/COc1c2ccoc2cc2oc(=O)ccc12`, the Potency result is “inactive”.
Same read-out and setting: the value for `C=C1C(O)C[C@H]2C(=C)CCC3[C@H](OC(=O)[C@]3(O)CO)[C@@H]12` (stereo partly drawn) was “inactive”; that for `O=P(O)(O)OC[C@H]1O[C@](O)(COP(=O)(O)O)[C@@H](O)[C@@H]1O` was “inactive”.
`C=C(C)[C@@H]1CCC2=CCC[C@@H](C)[C@]2(C)C1`: the Potency result was “inactive”.
For the compound `Cc1csc(NC(=O)c2sc3nc4c(c(C(F)(F)F)c3c2N)CCC4)n1`, the Potency result was “inactive”.
Consider `Cn1cnc2c(ncn2[C@@H]2O[C@H](CO)[C@@H](O)[C@H]2O)c1=N`, for which the Potency entry was “inactive”.

A further assay can be described thus: qHTS for Inhibitors of the Functional Ribonucleoprotein Complex (vRNP) of Lassa (LASV) Arenavirus: Viability assay - alamar blue signal for LASV Primary Screen (AID 1347083). Also: nearly all actives have a fitted effect of over 80% in size. The note with it: cell viability, alamar blue fluorescence (LASV minigenome counter-screen); series mostly up to 57.5 µM.
As to `CC(=O)OC1C(OC(C)=O)C2C(C)CC3OC(=O)C(C)C3CC2(C)C1OC(C)=O` (stereo not drawn), the Potency result is “inactive”.
In the case of `FC(F)c1nc2ccccc2n1-c1nc(N2CCOCC2)nc(N2CCOCC2)n1`, the Potency is 3.06 µM (active).
Turning to `Cn1c(=O)c2[nH]c(=O)[nH]c2n(C)c1=O`, the Potency result was “inactive”.
Regarding `COC(=O)c1cc(OC)cc(O)c1C(=O)c1c(O)cc(C)cc1O`, the Potency result is “inactive”.
Consider `C[C@@H]1[C@H]2[C@@H](O[C@@H]3O[C@H](CO)[C@@H](O)[C@H](O)[C@H]3O)OC=C(C(=O)O)[C@H]2C[C@@H]1O`, for which the Potency entry was “inactive”.
On the same count and under the same terms, as for `CCCCCCCCCCCCCCCC(=O)OC(CO)CO`, the entry is “inactive”; as for `CCCCCCCCC(=O)OCC`, “inactive”.
For the compound `CCCCC/C=C\C/C=C\C/C=C\C=C\C(O)CCCC(=O)O` (stereo not drawn), the activity change, negative = reduced viability is 7.65% [at 0.757 µM] (inactive).
Take `CC(C)c1cccc(O)c1`: the Potency entry is “inactive”.
Same read-out and setting: as for `COc1cc2ccc(=O)oc2c(O)c1O`, the entry is “inactive”.
Same read-out and setting: as for `CC[C@@H]1C=C(C)C[C@H](C)C[C@H](OC)[C@H]2O[C@@](O)(C(=O)C(=O)N3CCCC[C@@H]3C(=O)O[C@H](C(C)=C[C@@H]3CC[C@H](Cl)[C@H](OC)C3)[C@H](C)[C@@H](O)CC1=O)[C@H](C)C[C@H]2OC`, the entry is “inactive”; as for `Cc1ccc2ccccc2n1`, “inactive”.
`COc1ccc2c3c([nH]c2c1)C(C)NCC3` (stereo not drawn): the Potency entry was “inactive”.
`CCCCCCCCCCCC(=O)c1c(O)cccc1O`: the Potency result is “inactive”.
Regarding `C=C[C@]1(C)C=C2C(=O)[C@@]3(O)OC(=O)[C@@]4(CCCC(C)(C)[C@H]34)[C@@]2(O)CC1`, the Potency result was “inactive”.
Regarding `COc1ccc(C(=O)OC2C[C@H]3CC[C@@H](C2)N3O)cc1OC` (stereo partly drawn), the Potency entry is “inactive”.
The same measure, in the same setting: the value for `OCc1ccccc1O[C@@H]1O[C@H](CO)[C@H](O)[C@H](O)[C@H]1O` was “inactive”.
Turning to `CC12CCC(=O)C=C1CCC1C2CCC2(C)C(C(=O)CO)CC(O)C12` (stereo not drawn), the Potency result was “inactive”.
On to `COc1cc(/C=C/C(=O)OC[C@H]2O[C@H](OC3(CO)OC(CO)C(O)C3O)[C@H](O)[C@@H](O)[C@@H]2O)ccc1O` (stereo partly drawn), for which the Potency entry was “inactive”.
On to `OC[C@H]1O[C@@H]2O[C@H]3[C@H](O)[C@@H](O)[C@@H](O[C@H]4[C@H](O)[C@@H](O)[C@@H](O[C@H]5[C@H](O)[C@@H](O)[C@@H](O[C@H]6[C@H](O)[C@@H](O)[C@@H](O[C@H]7[C@H](O)[C@@H](O)[C@@H](O[C@H]8[C@H](O)[C@@H](O)[C@@H](O[C@H]9[C@H](O)[C@@H](O)[C@@H](O[C@H]1[C@H](O)[C@H]2O)O[C@@H]9CO)O[C@@H]8CO)O[C@@H]7CO)O[C@@H]6CO)O[C@@H]5CO)O[C@@H]4CO)O[C@@H]3CO`, for which the Potency result is “inactive”.
Same read-out and setting: the value for `COc1cc2c3c(c1OC)C1(C=CC(=O)C=C1)CC3N(C(C)=O)CC2` (stereo not drawn) was “inactive”; that for `COC(=O)C1=COC(O[C@H]2OC(CO)[C@H](O)C(O)C2O)[C@H]2C1C(=O)C[C@@H]2C` (stereo partly drawn) was “inactive”; that for `CC1(C)OC(=O)C=C[C@]2(C)[C@H]3CC[C@@]4(C)[C@H](c5ccoc5)OC(=O)[C@H]5O[C@]54[C@]3(C)C(=O)C[C@@H]12` was “inactive”.
Take `Cc1ccc2c(c1)C(=O)c1ccccc1C2=O`: the Potency result is “inactive”.
Take `COc1cc(C(=O)OC2C[C@H]3CC[C@@H](C2)N3)ccc1O` (stereo partly drawn): the Potency result is “inactive”.
As to `C[C@H]1C[C@H]2[C@@H]3CCC4=CC(=O)C=C[C@]4(C)[C@@H]3C(=O)C[C@]2(C)[C@@]1(O)C(=O)CO`, the Potency result was “inactive”.
Still for that read-out and setting: the value for `CC(C)(O)C1CC[C@@](C)([C@@H]2CC[C@]3(C)[C@H]2[C@H](O)CC2[C@@]4(C)CCC(O)C(C)(C)C4C(OC4OC(CO)C(O)C(O)C4O[C@@H]4OCC(O)C(O)C4O)C[C@]23C)O1` (stereo partly drawn) was “inactive”; that for `CCCCCCOC(=O)c1ccccc1` was “inactive”; that for `C=C[C@]1(C)C=C2C(=O)C[C@H]3C(C)(C)CCC[C@]3(C(=O)O)[C@@]2(O)CC1` was “inactive”.
Turning to `C=O`, the Potency entry was “inactive”.
With `O=C1CCCC2[C@@H]3CCC[N@+]4([O-])CCC[C@H](CN12)C34` (stereo partly drawn), the Potency entry was “inactive”.
Still for that read-out and setting: as for `O=Cc1ccc(O)cc1O`, the entry is “inactive”; as for `CCCC/C=C/CCCCO`, “inactive”; as for `CC(C)=CCC/C(C)=C/COc1c2ccoc2cc2oc(=O)ccc12`, “inactive”.
The same measure, in the same setting: the value for `C=C1C(O)C[C@H]2C(=C)CCC3[C@H](OC(=O)[C@]3(O)CO)[C@@H]12` (stereo partly drawn) was “inactive”; that for `O=P(O)(O)OC[C@H]1O[C@](O)(COP(=O)(O)O)[C@@H](O)[C@@H]1O` was “inactive”; that for `C=C(C)[C@@H]1CCC2=CCC[C@@H](C)[C@]2(C)C1` was “inactive”.
For `Cc1csc(NC(=O)c2sc3nc4c(c(C(F)(F)F)c3c2N)CCC4)n1`, the Potency entry was “inactive”.
Take `Cn1cnc2c(ncn2[C@@H]2O[C@H](CO)[C@@H](O)[C@H]2O)c1=N`: the Potency result is “inactive”.
